Screening results: PubChem, Johns Hopkins Ion Channel Center
Kir21 inh – inhibitors of mouse Kir2.1 inward-rectifier potassium channel; B-score at 10 µM; 310,000 tested, 0.85% active; AID 1672, 2009; Inward rectifier potassium channel 2 (Mus musculus), P35561; HEK293-Kir2.1, FluxOR thallium flux fluorescence; hits give low values;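 active = fluorescence ratio B-score at or below minus 3 SD of library scores, with starting-brightness B-score within 2 SD, cut at about -4.2 in these data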;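 note: channel flux triggered by added potassium and thallium sulfate stimulus; B-score of peak minus minimum fluorescence over baseline after thallium stimulus; more negative B-score means stronger Kir2.1 block with less thallium influx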
TMEM16A act – TMEM16A chloride channel activators or potentiators, primary screen, cell-based, HTS | HEK293 TMEM16A/YFP-H148Q/I152L, iodide quench fluorescence; hits give low values | B-score at 10 µM | 340,000 tested, 0.3% active | AID 623877, 2012;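 active = fluorescence-ratio B-score plate-corrected deviation score at least 3 library SD below zero, with starting fluorescence score within 5 deviations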;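 note: channel opened by trigger with iodide after compound preincubation; score built on the fluorescence ratio of max minus min over baseline; more negative score means more quench and so TMEM16A activation or potentiation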
KCNK9 inh – KCNK9 potassium channel inhibitors, primary screen, HEK293 cells, thallium flux. Potassium channel subfamily K member 9 (Homo sapiens), Q9NPC2. FluxOR thallium flux fluorescence; hits give low values. B-score at 10 µM. 310,000 tested, 1.2% active. AID 488922, 2010;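 active = ratio B-score over 3 SD below the library mean, with starting fluorescence within 5 SD of its mean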;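 note: negative B-score means less thallium flux so channel inhibition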
TMEM16A inh – TMEM16A chloride channel inhibitors, primary screen, cell-based, HTS; Anoctamin-1 (Mus musculus), Q8BHY3; HEK293 TMEM16A/YFP iodide influx fluorescence, ionomycin; normalized B-score (activity score, 25-100; higher = stronger inhibition) at 10 µM; 310,000 tested, 1.2% active; AID 588511, 2011;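 active = ratio plate-corrected score three or more library SD toward inhibition, starting fluorescence score within five deviations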;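 note: score derived from kinetic fluorescence span divided by baseline fluorescence per well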
KCNK3 inh – human KCNK3 channel inhibitors, primary screen, CHO cells, FluxOR thallium flux, B-score. Potassium channel subfamily K member 3 (Homo sapiens), O14649. B-score at 10 µM. AID 602410, 2012. 340,000 tested, 0.84% active. FluxOR fluorescence; hits give low values;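 active = B-score under library mean minus 4 SD, starting fluorescence ratio at most library mean plus 5 SD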;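 note: more negative B-score means stronger inhibition of thallium flux through KCNK3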
Target sequence (O14649 whole entry, looked up): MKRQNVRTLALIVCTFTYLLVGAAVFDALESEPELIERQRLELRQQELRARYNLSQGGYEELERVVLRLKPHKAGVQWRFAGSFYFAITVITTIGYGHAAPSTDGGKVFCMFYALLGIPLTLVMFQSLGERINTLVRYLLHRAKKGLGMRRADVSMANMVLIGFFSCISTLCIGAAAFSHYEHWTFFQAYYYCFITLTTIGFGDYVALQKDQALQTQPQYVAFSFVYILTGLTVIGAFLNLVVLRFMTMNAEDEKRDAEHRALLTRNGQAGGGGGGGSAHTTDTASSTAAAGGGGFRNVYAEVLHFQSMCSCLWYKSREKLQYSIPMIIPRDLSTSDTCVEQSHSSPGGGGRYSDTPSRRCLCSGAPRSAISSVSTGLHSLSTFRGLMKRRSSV
KCNK3 confirm – retest of human KCNK3 channel inhibitors, confirmation, CHO cells, FluxOR thallium flux, triplicate. shares compounds with KCNK3 inh. FluxOR fluorescence; 0% buffer, 100% carvedilol maximal block. ratio percent of control, % at 10 µM. 2,400 tested, 99% active. AID 651638, 2012;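 active = ratio percent of control, averaged over triplicates, above buffer control mean plus 5 SD, cut at about 64% in these data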;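 note: ratio is the fluorescence rise from min to max over baseline after thallium stimulus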
KCNK3 noninduced – thallium flux inhibition in non-induced cells, primary screen, counter-screen for KCNK3 inhibitor project, cell-based, non-induced KCNK3 line, FluxOR thallium, triplicate. shares compounds with KCNK3 inh. non-induced KCNK3 parental cells; hits give low values. thallium flux ratio (lower = more inhibition) at 10 µM. 2,400 tested, 40% active. AID 651747, 2012;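 active = thallium flux ratio, averaged over three wells, more than 5 SD below the buffer control mean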;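 note: host cells are CHO cells without KCNK3 induction; ratio is peak minus trough fluorescence over baseline then normalized to buffer controls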
An asterisk follows results filed as active; i = inactive; x = no result given. Most compounds without a hit are left out; they make up all but 3.5% or so of the library.

SMILES	Kir21 inh	TMEM16A act	KCNK9 inh	TMEM16A inh	KCNK3 inh	KCNK3 confirm	KCNK3 noninduced
CC(Cc1cccs1)NC(=O)Nc1ccccc1 (stereo not drawn)	-0.02	i	i	i	-9*	90*	i
Cc1ccccc1NC(=O)NCc1ccccn1	1.5	i	i	i	i	x	x
Cc1cc(C)c(C#N)c(SCC(=O)c2ccc(Cl)cc2Cl)n1	1.1	i	i	i	-10*	108*	0.15*
O=C(c1ccncc1)N1CCN(S(=O)(=O)c2cccc(C(F)(F)F)c2)CC1	x	i	x	x	i	x	x
O=[N+]([O-])c1ccc(Nc2cccc(F)c2)nc1	1.6	i	i	i	i	x	x
Cc1nn(-c2ccccc2)c(N)c1Sc1ccccc1[N+](=O)[O-]	0.14	i	i	i	i	x	x
CCOP(=O)(OCC)c1nc(-c2ccc(Br)cc2)oc1N1CCCCC1	-2.2	i	i	i	-10*	102*	i
Cc1nn(CCC(=O)O)c2nc(-c3cccnc3)cc(C(F)(F)F)c12	-0.91	i	i	i	i	x	x
COc1cccc(OCC(=O)NNC(=O)C(=O)N2CCCC2)c1	1.7	i	i	i	i	x	x
COc1ccc(NS(=O)(=O)c2cc(C(=O)N3CCC3)ccc2C)cc1	x	i	x	x	i	x	x
CC(=O)Oc1ccc(C(=O)[C@H]2[C@H]3C(=O)N(c4ccc(C)cc4)C(=O)[C@H]3[C@@H]3C=CC=NN32)cc1	0.14	i	i	i	i	x	x
CCC(C(=O)NCCc1ccc(C)cc1)n1nc(C)c2c(C)n(-c3ccccc3)nc2c1=O (stereo not drawn)	-0.03	i	i	i	-9.4*	99*	i
CC(Oc1ccccc1)C(=O)Nc1cccc(-c2nc3ccccc3[nH]2)c1 (stereo not drawn)	-0.33	i	-7.4*	i	-11*	100*	0.14*
COc1ccc(S(=O)(=O)N2CCCOC2CNC(=O)C(=O)NCCCn2ccnc2)cc1OC (stereo not drawn)	-0.21	i	i	i	i	x	x
Cc1c(C(=O)OC(C)C(=O)N(C)Cc2ccccc2)oc2ccccc12 (stereo not drawn)	x	i	x	x	-12*	77*	i
N#Cc1nc(-c2ccco2)oc1N1CCN(c2cccc(Cl)c2)CC1	1.2	i	i	i	-9.6*	111*	i
NC(=O)COC(=O)c1c2c(nc3ccccc13)CCCCC2	1.6	i	i	i	i	x	x
O=C(NC(NNc1ccc([N+](=O)[O-])cc1)(C(F)(F)F)C(F)(F)F)c1ccccc1Cl	0.96	i	i	i	i	x	x
O=C(CSc1ccc(Cl)cc1)N1CCN(c2c(Cl)cccc2[N+](=O)[O-])CC1	0.18	i	i	i	-9.9*	117*	0.14*
CC(C1CC1)N(Cc1ccccc1)C(=S)Nc1ccccc1 (stereo not drawn)	-0.75	i	i	i	-12*	113*	i
Cn1nc(C(=O)OCc2ccc(Br)cc2F)c2ccccc2c1=O	0.06	i	i	i	i	x	x
O=c1c2cn[nH]c2nc(SCc2c(F)cccc2F)n1-c1ccc(Cl)cc1	-0.39	i	i	i	-9.3*	129*	0.15*
CC1=Nc2ccccc2/C1=C/c1sc(=N)n(-c2nccs2)c1O	-2.6	i	i	i	-10*	175*	0.089*
O=C(c1cc2c(s1)CCCC2)N1CCN(S(=O)(=O)c2ccccc2)CC1	0.54	i	i	i	i	x	x
Cc1nn(C(C)(C)C)c(OC(=O)c2cccs2)c1S(=O)(=O)c1ccccc1	0.01	i	i	i	-10*	117*	0.15*
SMILES	Kir21 inh	TMEM16A act	KCNK9 inh	TMEM16A inh	KCNK3 inh	KCNK3 confirm	KCNK3 noninduced
CC1CCc2c(sc(NC(=O)c3ccccc3C(=O)O)c2C#N)C1 (stereo not drawn)	2.7	i	i	i	i	x	x
Cc1nc(SC2CC(=O)N(c3cc(Cl)cc(Cl)c3)C2=O)nc2c1CCCC2 (stereo not drawn)	-1.5	x	i	i	-9.8*	105*	0.16*
COc1ccc(S(=O)(=O)NNc2nc(C)cc(C)n2)cc1Br	-1.8	i	i	i	i	x	x
CCCCNC(=S)NC(=O)c1ccc([N+](=O)[O-])cc1	-0.79	i	i	i	i	x	x
Cc1nn(C(=O)c2cccs2)c(N)c1-c1ccccc1	-0.21	i	i	i	i	x	x
O=C(COn1nnc2ccc(S(=O)(=O)N3CCOCC3)cc21)Nc1c(F)c(F)c(F)c(F)c1F	-1.2	i	-7.4*	i	-8.8*	87*	i
CC1(C)CC(=O)C2=C(C1)c1c(ccc3ccccc13)NC2c1ccc(Br)o1 (stereo not drawn)	-0.72	i	i	i	-10*	113*	i
CC1(C(=O)OCC(=O)Nc2nc(-c3ccc(F)c(F)c3)cs2)CC1(Cl)Cl (stereo not drawn)	0.4	i	i	i	-10*	140*	0.14*
CCN(CC)S(=O)(=O)c1ccc(C)c(NC(=O)CNc2cccc(S(=O)(=O)N3CCOCC3)c2)c1	1.1	i	i	i	i	x	x
CCN(CC)S(=O)(=O)c1cccc(NC(=O)COC(=O)C2COc3ccccc3O2)c1 (stereo not drawn)	-0.09	i	i	i	i	x	x
Cn1c(SCc2ccccc2)nc2ccsc2c1=O	-1.2	i	i	i	-9.8*	104*	i
Cc1ccc(S(=O)(=O)CCC(=O)c2cccc([N+](=O)[O-])c2)cc1	-9.5*	i	i	i	-9.5*	114*	0.12*
Cc1ccc(-c2nc(NCCN(C)C)c3ccccc3n2)cc1	0.51	i	i	i	i	x	x
Cc1cccc(Nc2cc(C)c3c(O)cccc3n2)c1C	-0.91	i	i	i	-9.7*	111*	i
CN(C(=O)Nc1ccccc1)C1CCCc2ccccc21 (stereo not drawn)	-0.56	i	i	i	i	x	x
O=C(NCCc1cccnc1)c1cc(COc2ccc(F)cc2Cl)on1	1.5	i	i	i	i	x	x
